TGFb inhibitor = blocks TGF-b signaling; HepG2 CAGA-GFP TGF-b/SMAD3 reporter, GFP fluorescence, 18 h; TGF-beta stimulated, 500 pg/mL final; actives 1.2% (n = 410,000); Potency, µM (doses to about 46.1 µM), for the others: at the highest dose activity, negative = inhibition, usual class: inhibitors; also: potency is read from the fitted curve at half-maximal effect; % is scaled to controls: 0 for no effect and ±100 for the full control effect; nearly all actives have a fitted effect of over 65% in size
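First, reporter cells (HEPG2 CAGA-GFP) rested 2 h at 37 degrees C. Next, compounds were pinned in and TGF-beta added to 500 pg/mL final. After 18 h, GFP was imaged per cell and summed per well.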
CtBP-E1A inh = CtBP/E1A binding inhibition. AlphaScreen GST-E1A/His-CtBP binding, 1536-well; stronger effect = lower value. activity change, % (no concentration beside the values). actives 0.49% (n = 340,000). AID 651724; in the data active = activity change below about -65%; inconclusive = mostly about -30% to -63%; also: % is scaled to controls: 0 for no effect and ±100 for the full control effect
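AlphaScreen with 125 nM GST-E1A and 125 nM His-CtBP (5X stocks) in Tris pH 8.0, 300 mM NaCl, BSA, Tween 20, TCEP. Compounds preincubated 2 h at 37 deg C, then glutathione donor/nickel acceptor beads added for 1 h at 37 deg C in dark.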
S2 tox = cell viability loss in ATXN counter-screen. S2 cells (HEK-293 line with an ATXN2-luciferase reporter) viability, CellTiter-Fluor protease fluorescence, 24 h. Potency, µM (titrated, usually from 56.7 µM), hits mostly cytotoxic. actives 0.49% (n = 400,000). AID 651635; also: potency is read from the fitted curve at half-maximal effect; nearly all actives have a fitted effect of over 40% in size
HepG2 viability = counter-screen for TGF-b inhibitors: cytotoxicity in HepG2 cells | HepG2 CAGA-GFP viability, ATP luminescence, 18 h | Potency, µM (series often up to 46.1 µM), for the others: at the highest dose activity change, negative = cytotoxicity, actives largely listed as cytotoxic | actives 0.76% (n = 410,000); also: potency is read from the fitted curve at half-maximal effect
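CellTiter-Glo luminescence gave cytotoxicity after 18 hours at 37 degrees C. The cells were HepG2 CAGA-GFP in 1% FBS DMEM, stimulated with 500 pg/mL TGF-beta after compound addition. %Activity was normalised to no-cell wells (complete cell-killing) and DMSO (no toxicity), and curves were fitted and classified.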
ATXN2 expr inh = ATXN2 expression inhibition; actives 0.72% (n = 360,000); Potency, µM (doses to about 57 µM), for inactives: at the top dose activity change, negative = inhibition, most hits filed as inhibitors; HEK-293 ATXN2-luciferase reporter, luminescence, 24 h; also: potency is read from the fitted curve at half-maximal effect; % is scaled to controls: 0 for no effect and ±100 for the full control effect; nearly all actives have a fitted effect of over 55% in size
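qHTS (up to 57 uM final) was run with 24 h compound exposure of reporter cells at 37 °C. Each well was multiplexed: SteadyGlo luminescence measured ATXN2-luciferase expression after a fluorogenic Gly-Phe-AFC viability readout (25 uM final).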
Six1-Eya2 blk = blocks human Six1 binding to Eya2. Q15475+O00167. AlphaScreen GST-Six1/His-Eya2 binding, biochemical; stronger effect = lower value. activity change, % (concentration not given with the values). actives 0.56% (n = 360,000). AID 651725; in the data active = activity change below about -65%; inconclusive = mostly about -30% to -63%; also: % is scaled to controls: 0 for no effect and ±100 for the full control effect
Target sequence (O00167 whole entry, looked up): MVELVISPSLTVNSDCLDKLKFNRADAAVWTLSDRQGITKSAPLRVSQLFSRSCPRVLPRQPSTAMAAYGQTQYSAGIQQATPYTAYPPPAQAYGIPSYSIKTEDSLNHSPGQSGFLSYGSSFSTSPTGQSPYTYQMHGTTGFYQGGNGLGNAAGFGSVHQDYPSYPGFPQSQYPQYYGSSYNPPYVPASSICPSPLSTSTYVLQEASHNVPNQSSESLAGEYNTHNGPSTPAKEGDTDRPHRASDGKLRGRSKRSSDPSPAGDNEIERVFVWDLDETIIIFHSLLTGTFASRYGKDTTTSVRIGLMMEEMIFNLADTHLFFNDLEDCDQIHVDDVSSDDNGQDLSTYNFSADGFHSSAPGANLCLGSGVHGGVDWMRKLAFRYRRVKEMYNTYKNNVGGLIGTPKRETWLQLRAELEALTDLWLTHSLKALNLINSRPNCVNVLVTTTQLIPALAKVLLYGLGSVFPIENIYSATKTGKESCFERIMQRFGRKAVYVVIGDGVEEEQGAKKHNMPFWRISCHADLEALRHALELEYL
Target sequence (Q15475 whole entry, looked up): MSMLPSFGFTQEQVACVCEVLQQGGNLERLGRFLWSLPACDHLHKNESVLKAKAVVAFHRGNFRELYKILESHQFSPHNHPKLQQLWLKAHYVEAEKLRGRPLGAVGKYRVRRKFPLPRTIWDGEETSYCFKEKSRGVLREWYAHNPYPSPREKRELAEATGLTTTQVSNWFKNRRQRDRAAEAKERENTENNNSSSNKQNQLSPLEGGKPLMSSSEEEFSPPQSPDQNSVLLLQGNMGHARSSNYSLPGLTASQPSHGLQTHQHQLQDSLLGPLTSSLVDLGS
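Six1/Eya2 binding was read as AlphaScreen signal after compounds were pinned into GST-Six1 plus His-tagged Eya2 (5X stock 250/500 nM) in pH 8.0 Tris/NaCl/TCEP buffer, beads added, then incubated 1 h, 37 C, dark.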
* marks the source's active call; other numbers are inactive results; i = inactive; ? = inconclusive; · = no result given. Hits are enriched below; roughly 2.8% of the tested compounds scored in any of these assays. Unless noted, calls follow the shape of the dose curve; as a rule, active = well fitted curve in the direction sought with a large enough effect; inconclusive = small, poorly fitted or top-dose-only effect, or another doubt; inactive = no such curve, though single readings can be large; an effect the other way counts as inactive or inconclusive.

SMILES	TGFb inhibitor	CtBP-E1A inh	S2 tox	HepG2 viability	ATXN2 expr inh	Six1-Eya2 blk
CN1CCN(c2ccccc2NC(=O)c2ccc([N+](=O)[O-])o2)CC1	?	-8.3	?	2.51µM*	?	0.0
COc1ccc(CNc2nc3ccccc3n2Cc2ccc(Cl)cc2)cc1OC	14.1µM*	6.7	i	-35.6%	-25.6%	-15.4
Cc1ccc2nc(SCC(=O)NCC3Cc4cccc(-c5nc(C)cnc5C)c4O3)[nH]c2c1 (configuration not stated)	·	·	i	·	·	·
CCCCCc1c(CC)ncn1CCc1ccccc1OC	·	?	15.8µM*	·	?	-10.2
COc1ccccc1CCNc1ncnc2sc(C(=O)N3CCCN(C=O)CC3)c(C)c12	·	·	i	·	·	·
Cc1ccc2nc(C3CCCCC3)c(Cc3ccsc3)n2c1	·	-24.5	?	·	?	-1.8
Cc1c(C(=O)N(C)CC2CCCN(C)C2)cnn1-c1nccc(-c2ccco2)n1 (configuration not stated)	·	·	i	·	·	·
O=[N+]([O-])c1ccc(N/N=C/c2cn(-c3ccccc3)nc2-c2ccccc2)cc1	-6.4%	-2.1	i	-37.4%	-2.2%	9.8
COc1cccc(N2CCN(C(=O)CN3CCSc4ccccc43)CC2)c1	-22.7%	·	i	-18.6%	-8.8%	·
CC(C)Oc1ccc(C(=O)Nc2nnc(SCC(=O)N3CCOCC3)s2)cc1	6.8%	1.2	i	10.5%	10µM*	-7.5
C=CC[n+]1cccc2cccc(O)c21	0.7%	·	·	-0.7%	·	·
CC(C)NC(=O)Nc1cccc2c1O[C@H](CN(C)C(=O)Nc1ccc(C(F)(F)F)cc1)[C@@H](C)CN([C@H](C)CO)C2=O	-3.8%	-3.4	i	-14.9%	1.6%	-1.6
CNC(=O)c1ccc(-c2cnc3ncc(Cc4ccc5ncccc5c4)n3n2)cc1F	·	·	·	·	19.6%	·
Cc1cccnc1NC(=O)c1ccc([N+](=O)[O-])o1	?	10.6	?	-1.7%	6.4%	3.8
COc1cc2nc(N(CCCN(C)C)C(=O)c3ccc(S(=O)(=O)N4CCc5ccccc54)cc3)sc2cc1OC	-13.4%	?	i	-32.7%	-13.6%	-13.6
COc1ccc(-c2cc(-c3ccccc3)c(C#N)c(S(C)=O)n2)cc1 (configuration not stated)	-19.2%	-8.2	?	-27.0%	28.2µM*	2.8
Cc1ncsc1CCC(=O)N1CCCC(c2nc(-c3ccncc3)ncc2-c2ccccc2)C1 (configuration not stated)	·	·	i	·	·	·
COc1ccc(-c2nc3ccc(C)cn3c2CC(C)(C)C)cc1OC	?	-18.0	·	-51.6%	28.2µM*	-9.7
COc1ccc2nc3cc(Cl)ccc3c(Nc3ccc(O)c(CN4CCN(C)CC4)c3)c2c1	11.2µM*	-0.2	?	-71.6%	?	?
CN1CCN(c2ccc(S(=O)(=O)N3CCOCC3)cc2NC(=O)C2CCCCC2)CC1	-1.7%	9.0	i	0.3%	9.2%	4.6
N=c1c2c(ncn1CCCO)Oc1c(ccc3ccccc13)C2c1ccccc1 (configuration not stated)	?	·	14.1µM*	-117.6%	·	17.3
COc1cc2c(NC3CCN(C(C)C)CC3)nc(C3CCCCC3)nc2cc1OCCCN1CCCC1	·	·	·	·	21.7µM*	·
Cc1ccc(/C=N/Nc2nc3ccccc3s2)o1	3.7%	-28.2	·	-10.9%	110.9%	?
COc1cc(CNC(=O)Nc2nc(C(N)CCc3ccccc3)cs2)cc(OC)c1OC (configuration not stated)	?	?	?	-88.4%	?	-22.8
COc1cccc(CNC(=O)c2ccc3nc(N4CCCCC4)sc3c2)c1OC	-20.0%	·	i	-19.9%	-11.0%	·
Cc1nc(-c2cnn(-c3ccccc3)c2)c2cc(C)oc2n1	-2.3%	-87.9*	i	-2.3%	63.1%	-86.7*
CCc1nnc(NC(=O)CSc2nccn2Cc2ccc(C)cc2)s1	-14.9%	·	i	-4.1%	12.6%	·
CCOC(=O)c1cc2c(ccn2C)n1CC(=O)N1CCC(Cc2ccccc2)CC1	11.2µM*	7.0	?	-33.5%	0.0%	?
Cc1cccc(-c2cnc(C)nc2C2CCCN(C(=O)c3cccc(Cn4cccn4)c3)C2)c1 (configuration not stated)	·	·	i	·	·	·
c1ccc(-c2nc(-c3ccccn3)no2)cc1	2.9%	-25.3	i	10µM*	4.47µM*	-0.4
